Out of some 2,200 compounds screened, about 480 (22%) were called active. The rule behind the calls is not given here. The list is a sample of the results. Results with a measured potency or affinity are listed apart.
test: S. Typhimurium GFP fluorescence modified counterscreen for PhoP regulon inhibitor project dose response (AID 1981); conditions: 4 h; series mostly up to 150 µM

Compound | outcome
Cc1ccc(NC(=O)CSc2nnc(C3CCCCC3)n2N)cc1F | inactive
O=C(c1cccnc1Nc1ccc2c(c1)CCC2)N1CCOCC1 | inactive
O=C(Nc1cccn(Cc2c(Cl)cccc2Cl)c1=O)c1ccccc1Cl | inactive
CCCn1c(N)c(C(=O)COC(=O)c2c(C)noc2C)c(=O)n(C)c1=O | inactive
CCOC(=O)C1=CSC2=NS(=O)(=O)CCN12 | inactive
O=C(CCN1C(=O)COc2ccccc21)NCCN1CCOCC1 | inactive
C#CCn1c(=NC(=O)c2cc(Cl)sc2Cl)sc2cc(S(N)(=O)=O)ccc21 | inactive
CCN(CC)S(=O)(=O)c1ccc(C(=O)N2CCN=C2SCc2cccnc2)cc1 | inactive
Cc1cc(O)ccc1Nc1nc2ccccc2nc1Nc1ccc(O)cc1C | inactive
Cc1ccc(Nc2cc(C)c3c(O)cccc3n2)cc1C | inactive
Cc1cc(Nc2ccccc2)nc2cc(O)ccc12 | inactive
Cc1ccc(Nc2cc(C)c3ccc(O)cc3n2)cc1C | inactive
c1ccc(-n2cnc3cc(NCc4ccccn4)ccc32)cc1 | inactive
CCOC(=O)c1[nH]c2ccccc2c1NC(=O)C(C)(C)C | inactive
Cn1cc(C(CC(=O)O)C(=O)O)c2ccccc21 (configuration not stated) | inactive
CCOc1ccc(-n2c(SCc3nc(-c4ccc(C)cc4)no3)nnc2-c2ccncc2)cc1 | inactive
c1cncc(-c2nc(N3CCOCC3)c3ccccc3n2)c1 | inactive
O=c1[nH]c2cc3c(cc2cc1CN(CCc1ccccc1)Cc1nnnn1CC1CCCO1)OCO3 (configuration not stated) | inactive
CCn1c(=O)c(=O)[nH]c2cc(C(=O)NCC3CCCCC3)ccc21 | inactive
CCOC(=O)CNS(=O)(=O)c1c(C)noc1C | inactive
CC1=CC2=NC(=O)/C(=C\c3cc(C)n(-c4ccc(F)cc4)c3C)C(=N)N2O1 | inactive
Cc1ccc(C(=O)CSC2=C(C#N)C(c3ccco3)CC(=O)N2)c(C)c1 (configuration not stated) | inactive

Compound | outcome
COCCNC(=S)N(Cc1cccnc1)Cc1ccc(OC)c(OC)c1 | inactive
COc1ccc(NC(=O)ON=C2c3ccccc3-c3ccccc32)cc1 | inactive
COC(=O)c1cc(C#N)c(Oc2ccccc2OC)nc1C | inactive
O=C(Cn1nc(C(F)(F)F)c2c1CCCCC2)N1CCOCC1 | inactive
Cc1ccc2occ(/C=N/O)c(=O)c2c1 | inactive
C#CCOc1ccc(/C=C2\SC(=S)N(Cc3cccnc3)C2=O)cc1 | inactive
c1ccc2oc(SCc3cn4ccccc4n3)nc2c1 | inactive
Cc1cc(NC(=O)c2ccco2)ccc1-n1cnnn1 | inactive
CCOc1ccccc1Nc1nc2ccccc2n2cnnc12 | inactive
CCn1c(=O)c2c(O)cc(=O)oc2c2ccccc21 | inactive
Cc1nc([N+](=O)[O-])c(Br)n1CC(=O)c1ccccc1 | inactive
C=CCNc1ncnc2ccc(Br)cc12 | inactive
O=c1c2c(-c3ccccc3)csc2nc2c3ccccc3c(NCCN3CCOCC3)nn12 | inactive
COc1ccc(NC(=O)CSc2nnc(-c3cccs3)n2Cc2ccco2)cc1OC | inactive
CCSc1nc(C2CC2)cc(-c2cccs2)c1C#N | inactive
c1ccc2cc(CSCc3nc4ccccc4[nH]3)ccc2c1 | inactive
Cc1ccc(NC(=O)COC(=O)C2(c3ccc(Cl)cc3)CCCC2)cc1 | inactive
O=C(CSc1nnc(-c2cccnc2)o1)OC1CCCCC1 | inactive
COc1cccc(NS(=O)(=O)c2c(C)cc(C)cc2C)c1 | inactive
c1ccc2c(C3=NNC(=NC4CC4)SC3)c[nH]c2c1 | inactive
COc1ccc(NC(=O)CSc2nc(C)cs2)cc1OC | inactive
c1ccn2c(CNc3ncnc4sccc34)nnc2c1 | inactive

Compound | outcome
CCCCOC(=O)CCNc1n[nH]c(=O)[nH]c1=O | inactive
O=C(Nc1ccc(NC(=O)C23CC4CC(CC(C4)C2)C3)cn1)c1ccco1 | inactive
COC(=O)CCC(=O)Nc1ccc(OC)cc1 | inactive
CC(=O)N/N=C/c1ccc(OCCOc2ccc(Br)cc2)cc1 | inactive
O=C1CCCc2c1cc(C(=O)NCc1ccco1)c(=O)n2-c1ccc(Cl)cc1 | inactive
COc1ccc(OC)c(C2=Nn3c(nnc3-c3cc(OC)c(OC)c(OC)c3)SC2)c1 | inactive
N[C@H](CSCc1ccccc1)C(=O)Nc1ccc([N+](=O)[O-])cc1 | inactive
O=C(Cc1ccc(Cl)cc1)NNS(=O)(=O)c1ccc([N+](=O)[O-])cc1 | inactive
Cc1ccc(CSCc2nc3ccccc3[nH]2)cc1 | inactive
CN1CCCC(OC(=O)CCCC(=O)OC2CCCN(C)C2)C1 (configuration not stated) | inactive
O=C(c1ccc(Oc2ccccc2)cc1)c1nc2c(n1O)CCCC2 | inactive
CC1CC(C)CN(CCCSc2ccccc2)C1 (configuration not stated) | inactive
CC(Nc1ccc(Br)cn1)c1cc(Cl)ccc1O (configuration not stated) | inactive
O=C(CN1CCN(c2ccccn2)CC1)Nc1ccc(Oc2ccccc2)cc1 | inactive
Cc1nn2c(=O)cc(CSc3nc4ccccc4[nH]3)nc2s1 | inactive
CC(=Nc1c(C)n(C)n(-c2ccccc2)c1=O)c1c(O)n(Cc2ccccc2)c(=O)[nH]c1=O | inactive
Cc1cc2nn(-c3ccccc3)nc2cc1NC(=O)c1cccs1 | inactive
NNC(=O)CNC(c1ccccc1)c1cc(Br)ccc1NC(=O)c1ccc(Br)cc1 (configuration not stated) | inactive
O=C(/C=C/c1ccco1)N/C(=C\c1ccccc1)C(=O)NCCc1nc2ccccc2[nH]1 | inactive
O=C(O)CCc1nn2c3ccccc3n(CCN3CCCCC3)c2nc1=O | inactive
O=C(NCc1cccs1)[C@@H]1CSC2c3ccccc3C(=O)N21 (some centres not stated) | inactive
CC(C(=O)NC1CCCc2ccccc21)N1CCN(Cc2ccc3c(c2)OCO3)CC1 (configuration not stated) | inactive

Compound | outcome
Cc1ccc(NC2CC(=O)N(Cc3ccccc3)C2=O)cc1 (configuration not stated) | inactive
NC(=O)C1(NC(=O)[C@@H]2CC3(CC(c4cccc(NC(=O)[C@@H]5CCC(=O)N5)c4)=NO3)CN2C(=O)Cc2ccc(Cl)cc2)CC1 (some centres not stated) | inactive
Cc1ccc(C=Nc2ccccc2C(N)=O)s1 | inactive
CC(=O)Nc1ccc(-c2nnc(SCc3c(C)cc(C)cc3C)n2C)cc1 | inactive
O=C(NCc1cccs1)c1cccc(Nc2nc3ccc(Br)cc3[nH]2)c1 | inactive
Nc1c(C(=O)NCCc2ccc(Cl)cc2)sc2ccc(S(=O)(=O)N3CCCCC3)cc12 | inactive
CCCCCCCCNc1ncnc2ccccc12 | inactive
Clc1ccc(OCCn2ccnc2)c(Br)c1 | inactive
Cc1ccc(N2C(=O)CC(Nc3ccccc3)C2=O)cc1 (configuration not stated) | inactive
COC(=O)c1sccc1N/N=C(\C)c1ccc(F)c(Cl)c1 | inactive
CCN(CC(=O)N1CCN(Cc2ccccc2)CC1)S(=O)(=O)c1ccc(F)cc1 | inactive
O=C(Nn1c(O)c(C=C2N=c3ccccc3=N2)sc1=S)c1ccc(Cl)cc1 | inactive
C=CCn1c(SCC(=O)Nc2nnc(CC)s2)nnc1-c1cccnc1 | inactive
CN(c1ccccc1)S(=O)(=O)c1ccc(C(=O)Nc2nnc(-c3ccc(F)cc3)o2)cc1 | inactive
Cc1ccc(C)c(NC(=O)C(Sc2nnc(-c3cccs3)o2)c2ccccc2)c1 (configuration not stated) | inactive
Cc1cc(-c2c(C)n([O-])c(C)c(C)[n+]2=O)ccc1F | inactive
COc1cc(C(=O)NC(=S)Nc2ccc3oc(=O)ccc3c2)cc(OC)c1OC | inactive
CC1(C)CC(=O)C2=C(C1)OC1=C(C(=O)CC(C)(C)C1)C2c1ccc(O)cc1O | inactive
Cc1cc(Nc2ccccc2F)n2ncnc2n1 | inactive
C/C(=N\N=C(/N)SC1CC(=O)N(c2cccc(Cl)c2)C1=O)c1cccs1 (configuration not stated) | inactive
CCCCCCNCc1cccc(Br)c1 | inactive
Cc1ccccc1NC(=O)Nc1cccs1 | inactive

Compound | outcome
O=C(c1cc(-c2cccs2)nc2ccccc12)N1CCN(c2ccccc2O)CC1 | inactive
CCC1=NNc2cccc3c(OC)ccc1c23 | inactive
O=C1Nc2ccccc2C12OCC1(CO2)COC2(OC1)C(=O)Nc1ccccc12 (configuration not stated) | inactive
Cc1ccc2nc(SCC(=O)NCc3ccco3)[nH]c2c1 | inactive
Cc1ccc(C(C)C)c(OCC(=O)N2CCN(Cc3nc4cc([N+](=O)[O-])ccc4n3C)CC2)c1 | inactive
Cc1cc(C)cc(-n2nc(C)cc2N)c1 | inactive
CCCN1C(=O)SC(CC(=O)Nc2ccc(Br)cc2)C1=O (configuration not stated) | inactive
Cn1c(NCc2cccs2)nc2ccccc21 | inactive
CC1CCC(C(C)C)C(OC(=O)Cn2c(-c3ccc(Cl)cc3)[n+](C)c3ccccc32)C1 (configuration not stated) | inactive
CC(C)[C@@H]1CC[C@@H](C)C[C@H]1OC(=O)C[n+]1cc(-c2ccc(Cl)cc2)n2c1CCCCC2 | inactive
NC[C@@]12CCCC1C1CCC2C1 (some centres not stated) | inactive
CN(C)S(=O)(=O)Oc1ccsc1C(=O)Nc1ccccc1Cl | inactive
COC(=O)c1cccc(NC(=O)CCCOc2ccccc2)c1 | inactive
O=C(CSC1CC(=O)N(CCc2ccccc2)C1=O)Nc1cccc(Cl)c1 (configuration not stated) | inactive
Nc1ccc2nc(SCC(=O)Nc3ccc(N4CCOCC4)c(Cl)c3)sc2c1 | inactive
Cc1cccc(NC(=O)CCC(=O)OCc2ccc(Br)cc2)c1 | inactive
Cc1nc2ccccc2n1CC(=O)N/N=C\C=C\c1ccccc1 | inactive
O=C(CCN1C(=O)c2ccccc2C1=O)Nc1ccc(-c2cn3ccsc3n2)cc1 | inactive
CC(C)(C)n1ncc2c(=O)n(CC(=O)Nc3ccc4c(c3)OCO4)cnc21 | inactive
O=C1NC(=Nc2ccccc2)/C(=C/c2ccco2)S1 | inactive
COC(=O)c1ccc(CSc2nnnn2-c2ccccc2)o1 | inactive
O=C1c2ccccc2C(=O)N1CCCc1nc(-c2ccccn2)no1 | inactive

Compound | outcome
O=C(/C=C/c1ccccc1)N/C(=C/c1ccccc1)C(=O)N1CCOCC1 | inactive
CCCOc1ccc(Br)cc1CSC(=N)N | inactive
C=CCOc1ccc(Br)cc1/C=N/O | inactive
COC(=O)c1ccc(NC(=O)c2ccc(N(C)S(C)(=O)=O)cc2)cc1 | inactive
CC1CCCCN1CCNS(=O)(=O)c1ccc2c(c1)oc(=O)n2C (configuration not stated) | inactive
O=C1NC2=C(CCc3ccccc32)C(c2ccc(Br)cc2)N1 (configuration not stated) | inactive
Cc1ccccc1NC(=O)c1ccc(-n2cncn2)nc1 | inactive
CCc1nc2ccccc2c2nc3ccccc3n12 | inactive
CCOC(=O)CC(=O)CSc1nc2c(c(C)c1C#N)CCC2 | inactive
N/C(=N\c1nc2ccccc2o1)NC(=O)c1ccccc1F | inactive
Oc1ccc(/C=N/NC2=NCCCCC2)c(O)c1 | inactive
CC1C(=O)NN=C1C(=O)N/N=C\c1ccc(O)cc1O (configuration not stated) | inactive
Oc1ccc(/C=N/n2cnn(Cc3ccccc3Cl)c2=S)c(O)c1 | inactive
CC(=O)Nc1cc(N=Cc2ccc(O)cc2O)c(Cl)cc1Cl | inactive
O=C(N/N=C/c1ccc(O)cc1O)/C(=C/c1ccccc1)CCO | inactive
Cc1ccc2nc(SCCCCOc3ccccc3)[nH]c2c1 | inactive
CCOC(=O)CN1C(=O)C(C)(C)Oc2ccc(C(=O)Nc3ccccc3OC)cc21 | inactive
O=C(Nc1cc(C(F)(F)F)ccc1N1CCOCC1)c1ccc(Br)o1 | inactive
COc1ccc(C)cc1NC(=O)C(Sc1nnc(-c2ccncc2)n1-c1ccc(Cl)cc1)c1ccccc1 (configuration not stated) | inactive
Cc1ccc(N=Cc2sc(O)c3ccccc23)cc1 | inactive
O=C1CSC(=S)N1c1ccc(F)cc1 | inactive
CC(=O)Nc1nc(-c2ccc(Cl)cc2)nc(C)c1C(C)=O | inactive

From PubChem BioAssay AID1981 (Southern Research Specialized Biocontainment Screening …, 2009)
